# Over roughly 2,900 compounds, “NF-kB SEAP reporter activity, fold change vs agonist alone” has its median near 0.99; the highest 2% begin near 2.6. The sample as a whole holds a higher share of the highest values than the screen did.
# Columns and labels:
# RAW-Dual [1] = assay: NF-kB SEAP reporter activity, fold change vs agonist alone; cytotoxicity flag (confluency mask): not cytotoxic; higher = enhanced NF-kB activity
# How it was run: (§1)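 Cytotoxic wells were those whose IncuCyte confluency was below 70% of agonist controls in both mask sets. The cells were RAW-Dual macrophages at 50,000 cells/well in DMEM on 384-well plates, dosed with 50 nL of library stock by pin tool, stimulated with a PRR agonist 1 h later, and kept at 37 °C, 5% CO2 for 20 hours. IRF and NF-κB reporter activity, as fold change over agonist-alone wells, came from supernatant read by QuantiLuc luminescence and QuantiBlue absorbance, respectively.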
# RAW-Dual [2] = assay: NF-kB SEAP reporter activity, fold change vs agonist alone; higher = enhanced NF-kB activity
# How it was run: as §1
# RAW-Dual [3] = assay: NF-kB SEAP reporter activity, fold change vs agonist alone; cytotoxicity flag (confluency mask): cytotoxic (confluency <70% of control); higher = enhanced NF-kB activity
# How it was run: as §1
# [4] = agonist: ODN 1826 (TLR9) 0.5 ug/mL
# [5] = agonist: Pam2CSK4 (TLR2/6) 0.1 ug/mL
# [6] = agonist: Pam3CSK4 (TLR2/1) 0.1 ug/mL
# [7] = library stock concentration (final ~1000-fold dilution): 10 mM, cytotoxicity flag (confluency mask): not cytotoxic, agonist: Imiquimod (TLR7) […]
# [8] = library stock concentration (final ~1000-fold dilution): 10 mM, cytotoxicity flag (confluency mask): not cytotoxic, agonist: MPLA (TLR4) […]
# [9] = library stock concentration (final ~1000-fold dilution): 10 mM, cytotoxicity flag (confluency mask): cytotoxic (confluency <70% of control), agonist: Imiquimod (TLR7) […]
# [10] = library stock concentration (final ~1000-fold dilution): 10 mM, cytotoxicity flag (confluency mask): cytotoxic (confluency <70% of control), agonist: MPLA (TLR4) […]
structure (smiles),measurement,setting,value
Br.COc1cc(Br)c(Nc2nc(-c3c(C)nc4ncccn34)cs2)c(Br)c1 (library stock concentration (final ~1000-fold dilution): 10 mM),NF-kB SEAP reporter activity,RAW-Dual [1]; agonist: LPS (TLR4) 0.1 ug/mL,1.91
same,NF-kB SEAP reporter activity,RAW-Dual [1]; [4],1.96
same,NF-kB SEAP reporter activity,RAW-Dual [1]; [5],0.305
same,NF-kB SEAP reporter activity,RAW-Dual [1]; [6],0.861
Br.COc1cc(Br)c(Nc2nc(-c3c(C)nc4ncccn34)cs2)c(Br)c1,NF-kB SEAP reporter activity,RAW-Dual [2]; [7],1.42
same,NF-kB SEAP reporter activity,RAW-Dual [2]; [8],2.42
Cl.O=C1CN2Cc3c(ccc(Cl)c3Cl)NC2=N1,NF-kB SEAP reporter activity,RAW-Dual [2]; [7],1.34
same,NF-kB SEAP reporter activity,RAW-Dual [2]; [8],1.26
Cl.O=C1CN2Cc3c(ccc(Cl)c3Cl)NC2=N1 (library stock concentration (final ~1000-fold dilution): 10 mM),NF-kB SEAP reporter activity,RAW-Dual [1]; agonist: LPS (TLR4) 0.1 ug/mL,0.887
same,NF-kB SEAP reporter activity,RAW-Dual [1]; [4],1.24
same,NF-kB SEAP reporter activity,RAW-Dual [1]; [5],0.872
same,NF-kB SEAP reporter activity,RAW-Dual [1]; [6],1.01
CC(C)CC(NP(=O)(O)OC1OC(C)C(O)C(O)C1O)C(=O)NC(Cc1c[nH]c2ccccc12)C(=O)O (centres undefined) (library stock concentration (final ~1000-fold dilution): 10 mM),NF-kB SEAP reporter activity,RAW-Dual [1]; agonist: LPS (TLR4) 0.1 ug/mL,1.04
same,NF-kB SEAP reporter activity,RAW-Dual [1]; [4],0.986
same,NF-kB SEAP reporter activity,RAW-Dual [1]; [5],1.05
same,NF-kB SEAP reporter activity,RAW-Dual [1]; [6],1.41
CC(C)CC(NP(=O)(O)OC1OC(C)C(O)C(O)C1O)C(=O)NC(Cc1c[nH]c2ccccc12)C(=O)O (centres undefined),NF-kB SEAP reporter activity,RAW-Dual [2]; [7],0.973
same,NF-kB SEAP reporter activity,RAW-Dual [2]; [8],1.03
CCc1ccc(NC(=O)Nc2c[nH]c3ccccc23)cc1 (library stock concentration (final ~1000-fold dilution): 1 mM),NF-kB SEAP reporter activity,RAW-Dual [1]; agonist: LPS (TLR4) 0.1 ug/mL,0.445
same,NF-kB SEAP reporter activity,RAW-Dual [1]; [4],0.702
same,NF-kB SEAP reporter activity,RAW-Dual [1]; [5],0.417
same,NF-kB SEAP reporter activity,RAW-Dual [1]; [6],0.365
CCc1ccc(NC(=O)Nc2c[nH]c3ccccc23)cc1,NF-kB SEAP reporter activity,"RAW-Dual [2]; library stock concentration (final ~1000-fold dilution): 1 mM, cytotoxicity flag (confluency mask): not cytotoxic, agonist: Imiquimod (TLR7) […]",0.782
same,NF-kB SEAP reporter activity,"RAW-Dual [2]; library stock concentration (final ~1000-fold dilution): 1 mM, cytotoxicity flag (confluency mask): not cytotoxic, agonist: MPLA (TLR4) […]",0.736
CN(C(=O)n1cnc(-c2ccc[n+]([O-])c2)c1)C1CCCCC1,NF-kB SEAP reporter activity,RAW-Dual [2]; [7],0.995
same,NF-kB SEAP reporter activity,RAW-Dual [2]; [8],1.03
CN(C(=O)n1cnc(-c2ccc[n+]([O-])c2)c1)C1CCCCC1 (library stock concentration (final ~1000-fold dilution): 10 mM),NF-kB SEAP reporter activity,RAW-Dual [1]; agonist: LPS (TLR4) 0.1 ug/mL,1.04
same,NF-kB SEAP reporter activity,RAW-Dual [1]; [4],0.925
same,NF-kB SEAP reporter activity,RAW-Dual [1]; [5],0.966
same,NF-kB SEAP reporter activity,RAW-Dual [1]; [6],1.01
CC(=O)Oc1cc2c(cc1Cl)C(c1ccccc1C(=O)O)c1cc(Cl)c(OC(C)=O)cc1O2,NF-kB SEAP reporter activity,RAW-Dual [2]; [7],1.04
same,NF-kB SEAP reporter activity,RAW-Dual [2]; [8],1.41
CC(=O)Oc1cc2c(cc1Cl)C(c1ccccc1C(=O)O)c1cc(Cl)c(OC(C)=O)cc1O2 (library stock concentration (final ~1000-fold dilution): 10 mM),NF-kB SEAP reporter activity,RAW-Dual [1]; agonist: LPS (TLR4) 0.1 ug/mL,1.48
same,NF-kB SEAP reporter activity,RAW-Dual [1]; [4],1.24
same,NF-kB SEAP reporter activity,RAW-Dual [1]; [5],1.12
same,NF-kB SEAP reporter activity,RAW-Dual [1]; [6],1.05
COc1cc(C2CC(c3ccccc3)=NN2C(N)=S)cc(OC)c1OC (centres undefined) (library stock concentration (final ~1000-fold dilution): 10 mM),NF-kB SEAP reporter activity,RAW-Dual [1]; agonist: LPS (TLR4) 0.1 ug/mL,1.16
same,NF-kB SEAP reporter activity,RAW-Dual [1]; [4],1.25
same,NF-kB SEAP reporter activity,RAW-Dual [1]; [5],0.997
same,NF-kB SEAP reporter activity,RAW-Dual [1]; [6],1.13
COc1cc(C2CC(c3ccccc3)=NN2C(N)=S)cc(OC)c1OC (centres undefined),NF-kB SEAP reporter activity,RAW-Dual [2]; [7],1.58
same,NF-kB SEAP reporter activity,RAW-Dual [2]; [8],1.29
COc1cc(N2CCC(N)CC2)ccc1Nc1ncc(Cl)c(-c2c[nH]c3ccccc23)n1,NF-kB SEAP reporter activity,RAW-Dual [2]; [9],0.251
same,NF-kB SEAP reporter activity,RAW-Dual [2]; [10],0.226
O=C(c1ccc(C(=O)N2CCC(N3CCCC3)CC2)c(Nc2ccccc2)c1)N1CCC(N2CCCC2)CC1 (library stock concentration (final ~1000-fold dilution): 10 mM),NF-kB SEAP reporter activity,RAW-Dual [1]; agonist: LPS (TLR4) 0.1 ug/mL,0.933
same,NF-kB SEAP reporter activity,RAW-Dual [1]; [4],0.944
same,NF-kB SEAP reporter activity,RAW-Dual [1]; [5],1.04
same,NF-kB SEAP reporter activity,RAW-Dual [1]; [6],1.33
COc1cc(C(=O)N2CCC(N3CCN(C)CC3)CC2)ccc1Nc1ncc2c(n1)N(C)c1ccccc1C(=O)N2C (library stock concentration (final ~1000-fold dilution): 10 mM),NF-kB SEAP reporter activity,RAW-Dual [1]; agonist: LPS (TLR4) 0.1 ug/mL,3.59
same,NF-kB SEAP reporter activity,RAW-Dual [1]; [4],0.264
same,NF-kB SEAP reporter activity,RAW-Dual [1]; [5],1.02
same,NF-kB SEAP reporter activity,RAW-Dual [1]; [6],2.01
CCOc1cc(C(=O)N2CCC(N3CCN(C)CC3)CC2)ccc1Nc1ncc2c(n1)N(C1CCCC1)c1ccccc1C(=O)N2C,NF-kB SEAP reporter activity,RAW-Dual [2]; [9],1.44
same,NF-kB SEAP reporter activity,RAW-Dual [2]; [10],2.71
CCOc1cc(N2CCC(O)CC2)ccc1Nc1ncc2c(n1)N(C)c1ccccc1C(=O)N2C (library stock concentration (final ~1000-fold dilution): 10 mM),NF-kB SEAP reporter activity,RAW-Dual [1]; agonist: LPS (TLR4) 0.1 ug/mL,3.72
same,NF-kB SEAP reporter activity,RAW-Dual [1]; [4],1.57
same,NF-kB SEAP reporter activity,RAW-Dual [1]; [5],1
same,NF-kB SEAP reporter activity,RAW-Dual [1]; [6],1.48
O=C(c1ccc(C(=O)N2CCC(N3CCCC3)CC2)c(Nc2ccccc2)c1)N1CCC(N2CCCC2)CC1,NF-kB SEAP reporter activity,RAW-Dual [2]; [7],0.917
same,NF-kB SEAP reporter activity,RAW-Dual [2]; [8],1.12
COc1cc(N2CCC(N)CC2)ccc1Nc1ncc(Cl)c(-c2c[nH]c3ccccc23)n1 (library stock concentration (final ~1000-fold dilution): 10 mM),NF-kB SEAP reporter activity,RAW-Dual [3]; agonist: LPS (TLR4) 0.1 ug/mL,0.166
same,NF-kB SEAP reporter activity,RAW-Dual [3]; [4],0.19
same,NF-kB SEAP reporter activity,RAW-Dual [3]; [5],0.0626
same,NF-kB SEAP reporter activity,RAW-Dual [3]; [6],0.118
COc1cc(N2CCN(C)CC2)ccc1Nc1ncc2c(n1)N(C)c1ccccc1C(=O)N2,NF-kB SEAP reporter activity,RAW-Dual [2]; [7],0.928
same,NF-kB SEAP reporter activity,RAW-Dual [2]; [8],1.03
COc1cc(C(=O)N2CCC(N3CCN(C)CC3)CC2)ccc1Nc1ncc2c(n1)N(C)c1ccccc1C(=O)N2C,NF-kB SEAP reporter activity,RAW-Dual [2]; [7],1.48
same,NF-kB SEAP reporter activity,RAW-Dual [2]; [8],2.66
CCOc1cc(N2CCC(O)CC2)ccc1Nc1ncc2c(n1)N(C)c1ccccc1C(=O)N2C,NF-kB SEAP reporter activity,RAW-Dual [2]; [7],1.23
same,NF-kB SEAP reporter activity,RAW-Dual [2]; [8],1.91
COc1cc(N2CCN(C)CC2)ccc1Nc1ncc2c(n1)N(C)c1ccccc1C(=O)N2 (library stock concentration (final ~1000-fold dilution): 10 mM),NF-kB SEAP reporter activity,RAW-Dual [1]; agonist: LPS (TLR4) 0.1 ug/mL,0.966
same,NF-kB SEAP reporter activity,RAW-Dual [1]; [4],0.514
same,NF-kB SEAP reporter activity,RAW-Dual [1]; [5],1.08
same,NF-kB SEAP reporter activity,RAW-Dual [1]; [6],1.61

# Reference: the supplement of paper PMC10037445
